PAFAH2 FP inh = inhibitors of human PAFAH2. Q99487. recombinant PAFAH2, FP-rhodamine activity probe, fluorescence polarization. inhibition, % at 3.39 µM. actives 0.99% (n = 340,000). AID 492956;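 active means inhibition above the mean over all tested compounds plus 3 SD, cut at about 30% in these data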;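 further: inhibitors block probe labeling of enzyme so polarization drops; 0% = enzyme with DMSO and 100% = wells lacking PAFAH2 protein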
pPAFAH FP inh = pPAFAH (human) enzyme inhibition; Q13093; recombinant pPAFAH, FP-rhodamine probe fluorescence polarization; inhibition, % at 3.39 µM; actives 1.5% (n = 330,000);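 active means inhibition above the mean inhibition across the screen plus 3 SD, cut at about 25% in these data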;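 further: inhibitors block binding of the rhodamine activity-based probe so polarization drops; 0% = enzyme with DMSO and 100% = wells lacking pPAFAH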
PAFAH1B2 inh = PAFAH1B2 (human) inhibition | P68402 | recombinant PAFAH1B2, FP-rhodamine activity probe, fluorescence polarization | inhibition, % at 3.39 µM | actives 1.2% (n = 340,000) | AID 492953;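 active means inhibition above the mean of all tested compounds plus 3 SD, cut at about 24% in these data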;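 further: 0% = enzyme with DMSO and 100% = wells lacking PAFAH1B2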
PAFAH1B3 inh = blocks human PAF acetylhydrolase 1B catalytic subunit 3; Q15102; recombinant PAFAH1B3, FP-rhodamine probe, fluorescence polarization; inhibition, % at 3.39 µM; actives 0.28% (n = 340,000);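 active means inhibition above the screen-wide average of all tested compounds plus 3 SD, cut at about 25% in these data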;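 further: 0% = enzyme with DMSO only and 100% = wells lacking PAFAH1B3 protein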
Target sequence (Q15102 whole entry, looked up): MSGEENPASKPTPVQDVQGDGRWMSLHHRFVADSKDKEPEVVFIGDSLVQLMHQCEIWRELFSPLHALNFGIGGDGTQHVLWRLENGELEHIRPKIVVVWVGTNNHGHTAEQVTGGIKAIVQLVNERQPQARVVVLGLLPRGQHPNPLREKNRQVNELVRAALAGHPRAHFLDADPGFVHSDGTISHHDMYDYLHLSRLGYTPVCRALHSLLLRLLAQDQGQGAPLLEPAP
EBNA-1 inhibitor = blocks EBNA-1 binding to DNA. AID 1950. EBNA-1 DNA binding, fluorescence polarization. actives 0.34% (n = 300,000). inhibition, % at 14.8 µM; in the data active means inhibition above about 28%
ZTA counter = blocks Epstein-Barr virus ZTA, an EBNA-1 counter-screen. actives 0.15% (n = 320,000). ZTA-DNA binding, fluorescence polarization. inhibition, % at 11 µM; in the data active means inhibition above about 33%
PAFAH1B3 confirm = PAFAH1B3 (human) inhibition, confirmed. inhibition, % at 3.39 µM. actives 30% (n = 390). shares compounds with PAFAH1B3 inh. recombinant PAFAH1B3, FP-Rh activity-based probe, fluorescence polarization. AID 493032;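 active means average inhibition over triplicate runs above the hit cutoff set in the earlier primary screen, cut at about 25% in these data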;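 further: 0% = enzyme with DMSO and 100% = wells lacking PAFAH1B3 protein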
Active calls of the source: *; . = no result shown. Most compounds without a hit are left out; they make up all but 2.9% or so of the library.

SMILES	PAFAH2 FP inh	pPAFAH FP inh	PAFAH1B2 inh	PAFAH1B3 inh	EBNA-1 inhibitor	ZTA counter	PAFAH1B3 confirm
COc1ccccc1/C=C/C(=O)OCC(=O)NCCC1=CCCCC1	25	18	-5	10	-1	17	.
O=C(O)c1ccc(NC2=C(Cl)C(=O)c3ccccc3C2=O)cc1	12	-2	12	33*	2	-9	23
CC(=O)SCCC(=O)Nc1ccccc1	-3	6	1	26*	6	-6	14
CCOC(=O)c1ccccc1NC(=O)COC(=O)c1cc([N+](=O)[O-])ccc1N1CCOCC1	7	7	4	5	-5	-24	.
O=C(Nc1ccc(O)cc1)C1CC=CCC1 (centres undefined)	26	17	13	27*	-6	-22	12
Cc1ccc(SC2=C(Sc3ccc(C)cc3)C(=O)c3ccccc3C2=O)cc1	16	8	21	38*	1	-17	35*
Cc1cccc(Cn2nnc3c2C(=O)c2ccccc2C3=O)c1	7	1	10	30*	11	4	9
Cc1cc(C)c[n+](C2=C([O-])c3ccccc3C(=O)/C2=N\S(=O)(=O)c2cccs2)c1	9	10	4	33*	12	10	23
CC(Nc1cccc2ccccc12)C(=O)N/N=C/c1ccccn1 (centres undefined)	23	3	11	36*	2	-2	11
CC1OC(Nc2cccc3ccccc23)C(O)C(O)C1O (centres undefined)	14	0	4	32*	0	-10	9
CCc1noc(C)c1C(=O)OCC(=O)NCc1ccccc1	-2	2	7	5	.	6	.
N#C/C(=C/c1cccc(O)c1)C(=O)NCc1ccc(Cl)cc1	-5	5	19	-8	4	5	.
CCCCNC(=O)Oc1cc(CCl)on1	.	2	.	.	-3	-23	.
CCCS(=O)(=O)c1c(S(=O)(=O)CCC)c2c(C)cccn2c1C(=O)N/N=C/c1cc(O)cc(O)c1	2	15	-2	27*	-3	-11	11
Cc1ccc(/C=C/S(=O)(=O)NCCC(=O)NCc2ccccc2F)cc1	0	-3	4	4	.	.	.
Cc1cc(C(=O)CSc2nc(N)cc(N)n2)c(C)n1-c1cccc(F)c1	0	5	-5	4	6	-6	.
Nc1ccc(NC(=O)c2ccccc2)c2c1C(=O)c1ccccc1C2=O	-3	2	-3	3	-9	-19	.
NNc1nccc(Nc2ccccc2C(=O)O)n1	25	9	18	28*	2	7	12
Cn1cc(CNC(=O)/C=C/c2ccc(Cl)cc2)cn1	1	6	2	3	-12	-18	.
Cc1ccc(NC(=O)c2cc(-c3ccccc3)nn2-c2ccccc2)cc1	-5	-6	-5	-2	-5	4	.
CN(C)CCCCCCCCCCC(=O)/C=N/O	8	6	12	27*	9	15	22
CC1=CC(C)(C)NC(=S)N1c1cccc2cc(S(=O)(=O)O)ccc12	12	23	11	29*	-1	-3	24
CCCSc1cc(NCCOC(C)=O)c([N+](=O)[O-])c2nonc12	-6	2	2	4	9	5	.
O=C(Cc1ccc(Br)cc1)OCC(=O)N1CCOCC1	8	-2	19	5	.	.	.
O=C(NC1CC(=O)N(c2ccc3c(c2)OCCO3)C1)N1CCC(O)CC1 (centres undefined)	7	4	5	9	8	15	.
COc1ccc(N2CCN(S(C)(=O)=O)CC2)cc1	4	0	-3	4	3	-6	.
COc1ccc(/C=C(\C#N)C(=O)Nc2cccc3ncccc23)cc1OC	-1	1	2	9	3	9	.
COCCN1Cc2cc3cc(C)ccc3nc2SC1=Nc1ccc(OC)cc1	3	17	6	5	3	-11	.

From PubChem BioAssay
